{"source": "paper PMC12136788", "binders": {"B1": {"name": "55316162_55316282_4585_3pUTR_ENSMUSG00000018583_ENSMUST00000018727|mouse|control|control (ssRNA)", "RNA": "GGGAGUUCUACAGUCCGACGAUCUGACAACAGGGACUCCUGCCUAAGAGUAUCUUGCUGCUCUUCCAGGACAUAAGUUCGAUUCCCAGCACCUGUGUAGGAGGGCUCACUCACCUGUAACUCCAGCUCCAAGGGGCCACAGGCCAACAGAGGAUUGAGCAUCA"}, "B2": {"name": "chr17:56739783:56739784:+_ENSMUSG00000071054_ENSMUST00000095224|mus_mus|FALSE|FALSE (ssRNA)", "RNA": "GGGAGUUCUACAGUCCGACGAUCAUAUCUGCUAAACAGGUUCUUCAGAUCCGUGGCUCUGGUUGUAGACGAAAGGCCACUAACCCAGAAAUUCCUACCACAGCUGCUGCGACCCUUCUCUUCUCGGGAAAGCCUUUUUGUAUCCAACAGAGGAUUGAGCAUCA"}, "B3": {"name": "chr2:61705769:61705770:-_ENSG00000082898_ENST00000401558|hu_hu|motif|central (ssRNA)", "RNA": "GGGAGUUCUACAGUCCGACGAUCAAAUGGGCAUGAAGUAAAAUUUUUAAAAAUGCCUUAAUUUUCAACUUCAUGCAAACGGAAUAAAGAUGACCAAAACAAAAGCUUAAACAAUGGAAGGAUAUUUCACAGAAAAUUUCUUAUCAACAGAGGAUUGAGCAUCA"}, "B4": {"name": "chr1:163112212:163112213:-_ENSG00000143248_ENST00000313961|hu_hu|FALSE|FALSE (ssRNA)", "RNA": "GGGAGUUCUACAGUCCGACGAUCUUUAUUUAUCCAGAAGCAUGAGUCACAUAGUACAUAAAGUAUUGAAUACAAAAUUCUAAAGAUAAACACAAUUUUUCUUGAAUUUAAAAUAUAUGGGAUAAAUGCUUACAAAUGGAUUUACAACAGAGGAUUGAGCAUCA"}, "B5": {"name": "chr1:163112212:163112213:-_ENSG00000143248_ENST00000313961|hu_hu|hu_hu_hu_mus_False|78_88 (ssRNA)", "RNA": "GGGAGUUCUACAGUCCGACGAUCUUUUAUUAUCAGUAAGAGUGAGUCACAUAGUACAUAAAGUAUUGGAUACAAUAAUCAGGAAACAAACACUAUUGGUCCAGAAUUUAAAACUUUAUGAGCGAAGUGCUGGCACAGGACUUACAACAGAGGAUUGAGCAUCA"}, "B6": {"name": "chr5:145543945:145543946:-_ENSG00000133706_ENST00000545646|hu_mus|FALSE|FALSE (ssRNA)", "RNA": "GGGAGUUCUACAGUCCGACGAUCCUGAACGGCCAGUGGUGGGAAAUAAUCAAGCCAGUGCUCUGCUUCAGAAAACUUCACUAUGUCGUCAUCAGAGAGCCCAAGGGAUUUCAUAAUGUCCCACUGGUACUUAGAAGAUCCUGCCAACAGAGGAUUGAGCAUCA"}, "B7": {"name": "chr7:141445308:141445309:+_ENSG00000106028_ENST00000265304|hu_hu|hu_hu_hu_mus_False|28_98 (ssRNA)", "RNA": "GGGAGUUCUACAGUCCGACGAUCUAUGAUUGUUGUUGCUUGUCGCCUCACAUUGUUUUUAUCCAUGUACUCGCCAUAGUCCACUUUCCCUUCCACAAAUAUACGAGACCCCUUUUUCACAUACUGAUAUGCCACAUCUCUGAGCAACAGAGGAUUGAGCAUCA"}, "B8": {"name": "39165641_39167405_4275_CDS_ENSMUSG00000037475_ENSMUST00000047037|mouse|control|control (ssRNA)", "RNA": "GGGAGUUCUACAGUCCGACGAUCUGAAGAGUCCUUGAGAUCGAUGAGACUGUCCUUUACUGUGGAGGAAUGUGAUGGAGAAGGAUGACUAUCAAUUUUGCGGCGUUUUUGUUCCCUGUCAGGCUCCGAGAUAUCUGAUCGGGGCAACAGAGGAUUGAGCAUCA"}, "B9": {"name": "chr11:87793471:87793472:-_ENSMUSG00000020483_ENSMUST00000020775|mus_mus|mus_mus_mus_hu_False|68_108 (ssRNA)", "RNA": "GGGAGUUCUACAGUCCGACGAUCUGGGGGCUGGGGAAAAAGAAUAAGCUGGAUCCCCCACCCCCCCACAGUGUCAACCCUACACGAGAGUUUUGAAGGCGACUCAUGAAAAUCAGCAGCUCAAACGGCAAUGACCACCCCACCCAACAGAGGAUUGAGCAUCA"}, "B10": {"name": "chr8:114060920:114060921:+_ENSMUSG00000033545_ENSMUST00000095176|mus_hu|FALSE|FALSE (ssRNA)", "RNA": "GGGAGUUCUACAGUCCGACGAUCCCACUUCUCAGCAGCAGGGGGAGGGCUGGGCGAGCAUAAAGGGGGAGGGAGUCAAAAAGGAGACCCGGAGGGAGAAAAGGAAAAAAAGCAAAAGGAAAAAAGGAAAAAACCCGCGGGGCGCAACAGAGGAUUGAGCAUCA"}, "B11": {"name": "chr11:46405157:46405158:+_ENSG00000110492_ENST00000395566|hu_hu|hu_hu_hu_mus_False|28_98 (ssRNA)", "RNA": "GGGAGUUCUACAGUCCGACGAUCCCCUCCCCACUUUGGCUGGGGAGUGUGGGCGUGAGAGGACAGGCGUGAUUGACAGAGCUGACAGGAAGACAAAAGGCACUGGUGGGUCACAUCUUGGGCCUGUGGGAGAGGAGGGCUCCGCAACAGAGGAUUGAGCAUCA"}, "B12": {"name": "chr9:58044877:58044878:-_ENSMUSG00000051243_ENSMUST00000114144|mus_hu|FALSE|FALSE (ssRNA)", "RNA": "GGGAGUUCUACAGUCCGACGAUCUCCCAGAGGCUGGGAAGGGGGUGUUAGCACCAGACCCGAAAUGUCGCUGUCUUUGAAAACAACGAAAACAGGAAAAUCUGAGCGCGGAGCUGAAAGGCGCCCCAGGCACCGGGCUGGACUCAACAGAGGAUUGAGCAUCA"}, "B13": {"name": "chr8:114060920:114060921:+_ENSMUSG00000033545_ENSMUST00000095176|mus_mus|FALSE|FALSE (ssRNA)", "RNA": "GGGAGUUCUACAGUCCGACGAUCCGGGUGGAGGUCUGGGCGAACAUAAAGGCGGAGGGUUGGGGUUGGGGAGAGUCACAAAAGAGCCCCGAGGGGAGAAAAAUGAAAAAAGGUGAGGGGGGGAAUCCUCAAAAAAAAUCCGCGCAACAGAGGAUUGAGCAUCA"}}, "note": "In all, about 24,000 sequences were measured (“enrichment r”: median about 0.99, highest 2% from about 3.7 on). The full list was thinned out, with the highest values kept by preference."}
{"biological_target": "T1, UNK ZnF1-3 (human, UniProt Q9C0B0 31-174)", "T1 sequence": "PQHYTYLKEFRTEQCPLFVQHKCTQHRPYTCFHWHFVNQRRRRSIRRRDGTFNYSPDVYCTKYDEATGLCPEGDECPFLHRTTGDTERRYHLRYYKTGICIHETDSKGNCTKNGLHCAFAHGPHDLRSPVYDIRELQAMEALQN", "experiment": "nsRBNS (natural sequence RNA bind-n-seq); RBNS binding buffer (assumed for nsRBNS): 25 mM Tris pH 7.5, 150 mM KCl, 3 mM MgCl2, 0.01% Triton X-100, 500 ug/ml BSA, 20 U/ml SUPERase-In, 4 C; UNK is unkempt and MSI1 is Musashi-1; names of the RNAs are library labels; protein concentration not given here; high values mean tight binding", "units": {"binding signal": "enrichment R"}}
{"binder": "B1", "binding signal": 0.768}
{"binder": "B2", "binding signal": 0.796}
{"binder": "B3", "binding signal": 2.43}
{"binder": "B4", "binding signal": 7.3}
{"binder": "B5", "binding signal": 1.53}
{"binder": "B6", "binding signal": 0.979}
{"binder": "B7", "binding signal": 0.605}
{"binder": "B8", "binding signal": 1.19}
{"binder": "B9", "binding signal": 1.65}
{"binder": "B10", "binding signal": 5.92}
{"binder": "B11", "binding signal": 2.01}
{"binder": "B12", "binding signal": 1.01}
{"binder": "B13", "binding signal": 4.66}
